# Reference: the supplement of paper PMC9942566
# Counter-ions that a name gives are not always drawn. ± gives the standard deviation of the averaged measurements.
# System: Serratia marcescens K904 PosmB-luxCDABE reporter (pMQ747)
# Test: PosmB-lux reporter fold induction (RLU/OD600 relative to no-compound control), highest over Biolog concentrations; higher = stronger reporter activation
# Conditions: ΔrcsB mutant CMS5177; 4 h
# Description: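 Serratia marcescens K904 (wild type) or its isogenic ΔrcsB mutant, carrying the Rcs-dependent PosmB-luxCDABE reporter plasmid pMQ747, was grown in LB at OD600 0.1 in Biolog Phenotype MicroArray plates PM11-20 for 4 h at 30-32°C. Each compound is present at 3-4 proprietary concentrations (not stated); per the Fig. S1 legend the value given is the highest fold over those wells. Three independent trials.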
row,SMILES,PosmB-lux reporter fold induction
1,"NC(CO)C(=O)NO (racemic) [D,L-Serine hydroxamate] (Biolog plate: PM12, well positions: C9-12)",1.74 ± 1.6
2,"Cc1onc(-c2ccccc2Cl)c1C(=O)N[C@@H]1C(=O)N2[C@@H]1SC(C)(C)[C@@H]2C(=O)O [Cloxacillin] (Biolog plate: PM11, well positions: B5-8)",1.06 ± 0.1
3,"CCN1CCN(C(=O)N[C@@H](C(=O)N[C@@H]2C(=O)N3C(C(=O)O)=C(CSc4nnnn4C)CS[C@H]23)c2ccc(O)cc2)C(=O)C1=O [cefoperazone] (Biolog plate: PM17, well positions: G9-12)",1.44 ± 0.22
4,"[Cl][Fe]([Cl])[Cl] [ferric chloride] (Biolog plate: PM16, well positions: G5-8)",1.47 ± 0.36
5,"CCCCCCCCCCCC[N+](C)(C)C [Dodecyltrimethyl ammonium bromide] (Biolog plate: PM12, well positions: H9-12)",1.97 ± 0.62
6,"CC(=O)OCC1=C(C(=O)O)N2C(=O)[C@@H](NC(=O)Cc3cccs3)[C@H]2SC1 [Cephalothin] (Biolog plate: PM11, well positions: H1-4)",1.37 ± 0.15
7,"Cc1ccc2c(Cl)cc(Cl)c(O)c2n1 [5,7-Dichloro-8-hydroxy-quinaldine] (Biolog plate: PM15, well positions: B9-12)",1.27 ± 0.13
8,"N=C(N)N [Guanidine hydrochloride] (Biolog plate: PM15, well positions: A5-8)",2.09 ± 0.16
9,"O=C([O-])c1ccccc1O.[Na+] [sodium salicylate (NSAID)] (Biolog plate: PM17, well positions: B1-4)",2.06 ± 0.94
10,"CCC(C)CCCC(=O)N[C@@H](CCN)C(=O)N[C@H](C(=O)N[C@@H](CCN)C(=O)N[C@H]1CCNC(=O)[C@H]([C@@H](C)O)NC(=O)[C@H](CCN)NC(=O)[C@H](CCN)NC(=O)[C@H](CC(C)C)NC(=O)[C@@H](CC(C)C)NC(=O)[C@H](CCN)NC1=O)[C@@H](C)O (stereo not given in full) [Colistin] (Biolog plate: PM11, well positions: C5-8)",1.1 ± 0.22
11,"CC[C@H]1OC(=O)C[C@@H](O)[C@H](C)[C@@H](O[C@@H]2O[C@H](C)[C@@H](O[C@H]3C[C@@](C)(O)[C@@H](O)[C@H](C)O3)[C@H](N(C)C)[C@H]2O)[C@@H](CC=O)C[C@@H](C)C(=O)/C=C/C(C)=C/[C@@H]1CO[C@@H]1O[C@H](C)[C@@H](O)[C@@H](OC)[C@H]1OC [Tylosin] (Biolog plate: PM13, well positions: H9-12)",4.38 ± 1.6
12,"CC1(C)S[C@@H]2[C@H](NC(=O)COc3ccccc3)C(=O)N2[C@H]1C(=O)O.CN(C)[C@@H]1C(O)=C(C(=O)NCN2CCN(CCO)CC2)C(=O)[C@@]2(O)C(O)=C3C(=O)c4c(O)cccc4[C@@](C)(O)[C@H]3C[C@@H]12 [Penimepicycline] (Biolog plate: PM12, well positions: B5-8)",1.27 ± 0.3
13,"O=C1C=C(O)C(=O)c2ccccc21 [lawsone] (Biolog plate: PM19, well positions: E9-12)",1.14 ± 0.35
14,"Nc1ccc2cc3ccc(N)cc3nc2c1 [proflavine] (Biolog plate: PM20, well positions: D1-4)",1.91 ± 0.49
15,"CO[C@@]1(NC(=O)Cc2cccs2)C(=O)N2C(C(=O)O)=C(COC(N)=O)CS[C@@H]21 [Cefoxitin] (Biolog plate: PM14, well positions: E1-4)",1.2 ± 0.19
16,"Nc1c2ccccc2nc2ccccc12 [9-Aminoacridine] (Biolog plate: PM14, well positions: B1-4)",1.19 ± 0.19
17,"CN[C@H](CC(C)C)C(=O)N[C@H]1C(=O)N[C@@H](CC(N)=O)C(=O)N[C@H]2C(=O)N[C@H]3C(=O)N[C@H](C(=O)N[C@H](C(=O)O)c4cc(O)cc(O)c4-c4cc3ccc4O)[C@H](O)c3ccc(c(Cl)c3)Oc3cc2cc(c3O[C@@H]2O[C@H](CO)[C@@H](O)[C@H](O)[C@H]2O[C@H]2C[C@](C)(N)[C@H](O)[C@H](C)O2)Oc2ccc(cc2Cl)[C@H]1O [Vancomycin] (Biolog plate: PM12, well positions: C5-8)",1.21 ± 0.36
18,"Cc1cc(N)c2ccccc2[n+]1CCCCCCCCCC[n+]1c(C)cc(N)c2ccccc21 [Dequalinium chloride] (Biolog plate: PM13, well positions: A5-8)",1.05 ± 0.21
19,"CO/N=C(\C(=O)N[C@@H]1C(=O)N2C(C(=O)O)=C(COC(N)=O)CS[C@H]12)c1ccco1 [Cefuroxime] (Biolog plate: PM13, well positions: D1-4)",1.42 ± 0.51
20,"CN1CCN(CCCN2c3ccccc3Sc3ccc(C(F)(F)F)cc32)CC1 [Trifluoperazine] (Biolog plate: PM13, well positions: G9-12)",1.43 ± 0.36

row,SMILES,PosmB-lux reporter fold induction
1,"[Na+].[Na+].[O]=[W](=[O])([O-])[O-] [sodium tungstate] (Biolog plate: PM17, well positions: E9-12)",0.99 ± 0.14
2,"Nc1ccc(S(N)(=O)=O)cc1 [sulfanilamide] (Biolog plate: PM16, well positions: B5-8)",1.59 ± 0.33
3,"CN[C@@H]1[C@H](O[C@H]2[C@H](O[C@H]3[C@H](O)[C@@H](O)[C@H](NC(=N)N)[C@@H](O)[C@@H]3NC(=N)N)O[C@@H](C)[C@]2(O)CO)O[C@@H](CO)[C@H](O)[C@H]1O [dihydro-streptomycin] (Biolog plate: PM19, well positions: G5-8)",0.97 ± 0.18
4,"CCCCC(CC)CNC(=N)NC(=N)NCCCCCCNC(=N)NC(=N)NCC(CC)CCCC (stereo not given) [Alexidine] (Biolog plate: PM15, well positions: E1-4)",1.92 ± 0.13
5,"O=C(O)CN(CCN(CC(=O)O)CC(=O)O)CC(=O)O (Biolog plate: PM15, well positions: B5-8)",1.22 ± 0.17
6,"O=C(O)/C=C/c1ccccc1 [cinnamic acid] (Biolog plate: PM19, well positions: C9-12)",1.17 ± 0.32
7,"S=c1nc[nH]c2nc[nH]c12 [6-Mercapto-purine] (Biolog plate: PM13, well positions: C1-4)",1.22 ± 0.54
8,"O=C(O)CN(CCOCCOCCN(CC(=O)O)CC(=O)O)CC(=O)O (Biolog plate: PM14, well positions: H1-4)",1.53 ± 0.51
9,"CN(C)[C@@H]1C(O)=C(C(N)=O)C(=O)[C@@]2(O)C(O)=C3C(=O)c4c(O)cccc4[C@@](C)(O)[C@H]3C[C@@H]12 [Tetracycline] (Biolog plate: PM12, well positions: A5-8)",1.12 ± 0.097
10,"N[C@H](CO)C(=O)O [D-serine] (Biolog plate: PM17, well positions: A2-4)",1.12 ± 0.081
11,"C[C@H]1c2cccc(O)c2C(=O)C2=C(O)[C@]3(O)C(=O)C(C(N)=O)=C(O)[C@@H](N(C)C)[C@@H]3[C@@H](O)[C@@H]21 [Doxycycline] (Biolog plate: PM13, well positions: C5-8)",1.91 ± 0.69
12,"CO[C@@H]1[C@@H](OC(N)=O)[C@@H](O)[C@H](Oc2ccc3c(O)c(NC(=O)c4ccc(O)c(CC=C(C)C)c4)c(=O)oc3c2C)OC1(C)C [Novobiocin] (Biolog plate: PM12, well positions: D9-12)",2.74 ± 1.3
13,"CO/N=C(\C(=O)N[C@@H]1C(=O)N2C(C(=O)O)=C(COC(C)=O)CS[C@H]12)c1csc(N)n1 [cefotaxime] (Biolog plate: PM16, well positions: A2-4)",1.11 ± 0.047
14,"CC1COc2c(N3CCN(C)CC3)c(F)cc3c(=O)c(C(=O)O)cn1c23 (stereo not given) [Ofloxacin] (Biolog plate: PM11, well positions: H9-12)",1.96 ± 0.47
15,"O=c1c(O)c(-c2cc(O)c(O)c(O)c2)oc2cc(O)cc(O)c12 [myricetin] (Biolog plate: PM18, well positions: G9-12)",0.868 ± 0.31
16,"O=C(N[C@H](CO)[C@H](O)c1ccc([N+](=O)[O-])cc1)C(Cl)Cl [Chloramphenicol] (Biolog plate: PM11, well positions: F1-4)",1.56 ± 0.59
17,"N=C(NCCCCCCNC(=N)NC(=N)Nc1ccc(Cl)cc1)NC(=N)Nc1ccc(Cl)cc1 [chlorhexidine] (Biolog plate: PM19, well positions: C1-4)",1.19 ± 0.57
18,"C/C=C/C=C/C(=O)O [sorbic acid] (Biolog plate: PM16, well positions: H9-12)",4.84 ± 2.9
19,"CO[C@@]1(NC(=O)C(C(=O)O)c2ccc(O)cc2)C(=O)N2C(C(=O)O)=C(CSc3nnnn3C)CO[C@@H]21 (stereo not given in full) [Moxalactam] (Biolog plate: PM13, well positions: H5-8)",1.94 ± 0.81
20,"NC(CO)C(=O)NNCc1ccc(O)c(O)c1O (stereo not given) [Benserazide] (Biolog plate: PM20, well positions: A9-12)",0.916 ± 0.14
